According to PubChem BioAssay:
Values without a mark were called inactive. Activity calls are given as the source filed them.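 The calls were made as follows, unless noted: active = compound raises insulin release from rat beta cells at 5 mM glucose, no numeric limit stated; inactive = the rest.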

Test: stimulators of insulin release from INS-1E, primary screen, cell-based, 5 mM glucose, NPC library (AID 1117329); also: reference of the scale not given here
Conditions: rat INS-1E insulin secretion, at 10 µM, active compounds read high

| Structure (SMILES) | insulin secretion stimulation |
| --- | --- |
| CCOC(=O)N1CCC(Nc2ccc(Cl)cc2N)CC1 | 0.6% |
| OCCCc1ccccc1 | 3.2% |
| CC[C@@H]([C@H](C)O)n1ncn(-c2ccc(N3CCN(c4ccc(OC[C@@H]5CO[C@@](Cn6cncn6)(c6ccc(F)cc6F)C5)cc4)CC3)cc2)c1=O | 1.4% |
| Nc1ncnc2c1ncn2Cc1c(F)cccc1Cl | 4.3% |
| Cc1nc2n(c(=O)c1CCN1CCC(C(=O)c3ccc(F)cc3)CC1)CCS2 | 0.2% |
| COC(=O)c1cc(Cl)c(NC(C)=O)cc1OC | 0.95% |
| CC(C(=O)O)c1ccc(/C=C2\CCCCC2=O)cc1 (stereo not drawn) | 0% |
| Cn1c(O)c(N=NC(N)=S)c2ccccc21 | 2% |
| OC[C@H]1O[C@@H](n2cnc3c(=S)nc[nH]c32)[C@H](O)[C@@H]1O | 0.7% |
| CCOC(=O)CN1CCCC1=O | 2.1% |
| COC(=O)/C=C(/C)N | -0.8% |
| CCCN(CCc1cccs1)[C@H]1CCc2c(O)cccc2C1 | 8.95% |
| CCCCCCCC/C=C\CCCCCCCCN | -0.6% |
| COc1ccc(S(=O)(=O)N2c3ccc(Cl)cc3[C@@](O)(c3ccccc3Cl)[C@H]2C(=O)N2CCC[C@@H]2C(N)=O)cc1OC | 2.35% |
| C/C(=N/NC(=O)c1ccncc1)C(=O)O | -0.8% |
| O=C(O)Cc1ccc(CCNS(=O)(=O)c2ccc(Cl)cc2)cc1 | 0.2% |
| CCOC(CN1CCN(CC(C)C(=O)c2ccccc2)CC1)c1ccccc1 (stereo not drawn) | 5% |
| C[C@@H]1CCN(C(=O)[C@H](CCCN=C(N)N)NS(=O)(=O)c2cccc3c2NC[C@H](C)C3)[C@@H](C(=O)O)C1 | 1.35% |
| Nc1cc(C(F)(F)F)ccc1S | 4.4% |
| c1ccc(C(O[C@H]2CCCN(CCc3ccc4c(c3)OCO4)C2)c2ccccc2)cc1 | 5.45% |

| Structure (SMILES) | insulin secretion stimulation |
| --- | --- |
| CCN(CC)CCOc1ccccc1C(=O)CCc1ccccc1 | 70% (active) |
| CCOCCOC(=O)/C=C/c1ccc(OC)cc1 | -1.7% |
| CC1(C)S[C@@H]2[C@H](NC(=O)Cc3ccccc3)C(=O)N2[C@H]1C(=O)O (tested in a mixture with another compound) | -0.8% |
| Cc1cnc(NS(=O)(=O)c2ccc(N)cc2)nc1 | 1.8% |
| CC(C)[C@H](N)C(=O)O | 0.4% |
| CCOC(=O)c1c(N)sc2c1CCN(Cc1ccccc1)C2 | -0.1% |
| CC1(C)CO[C@@H](CC(=O)O)CN1 | 0.5% |
| O=Cc1ccccc1C=O | -0.6% |
| COc1cc2c(cc1OC)C(C(C(=O)N(CCc1ccc(OC)c(OC)c1OC)CCc1ccc(OC)c(OC)c1OC)c1ccccc1)=NCC2 (stereo not drawn) | -0.9% |
| CC(=O)N1CCN(c2ccc(O)cc2)CC1 | -0.1% |
| C[C@H]1O[C@@H](O[C@H]2CC[C@@]3(C)[C@H](CC[C@@H]4[C@@H]3C[C@@H](O)[C@]3(C)[C@@H](C5=CC(=O)OC5)CC[C@]43O)C2)C[C@H](O)[C@@H]1O[C@H]1C[C@H](O)[C@H](O[C@H]2C[C@H](O)[C@H](O[C@@H]3O[C@H](CO)[C@@H](O)[C@H](O)[C@H]3O)[C@@H](C)O2)[C@@H](C)O1 | -0.5% |
| Cc1ncc(C[n+]2csc(CCOP(=O)(O)O)c2C)c(N)n1 | -0.4% |
| CC(C)(Cc1c[nH]c2ccccc12)NCC(O)COc1ccccc1C#N (stereo not drawn) | 44.5% (active) |
| CCC(C(=O)NC(=O)NC(C)=O)c1ccccc1 (stereo not drawn) | 0.6% |
| CCCCCOc1ccc(C2SC(=O)NC2=O)cc1OCC (stereo not drawn) | 0.7% |
| Cc1cc(N)c2cc(NC(=O)Nc3ccc4nc(C)cc(N)c4c3)ccc2n1 | 8.1% |
| CC(C)NCCCC1(C(N)=O)c2ccccc2-c2ccccc21 | 0.2% |
| CC(=O)c1ccc(OCC(=O)N2CCCCC2)cc1 | 0.25% |
| C[C@H](CCC(=O)O)[C@H]1CC[C@H]2[C@H]3[C@@H](CC[C@]12C)[C@@]1(C)CC[C@@H](O)C[C@H]1C[C@@H]3O | 1% |

Test: growth inhibition of GSK3B-pretreated HCT116 cells – cell-based, CellTiter-Glo, 0.2 to 20 µM (AID 1117336;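 active = compounds lowering colon cancer cell viability after pretreatment blocking the GSK3B kinase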)
Conditions: HCT116 viability after GSK3B inhibitor, at 20 µM, active compounds read high

| Structure (SMILES) | viability decrease |
| --- | --- |
| CCOC(=O)N1CCC(Nc2ccc(Cl)cc2N)CC1 | 0.9% |
| OCCCc1ccccc1 | 9.55% |
| CC[C@@H]([C@H](C)O)n1ncn(-c2ccc(N3CCN(c4ccc(OC[C@@H]5CO[C@@](Cn6cncn6)(c6ccc(F)cc6F)C5)cc4)CC3)cc2)c1=O | 11.8% |
| Nc1ncnc2c1ncn2Cc1c(F)cccc1Cl | -7.4% |
| Cc1nc2n(c(=O)c1CCN1CCC(C(=O)c3ccc(F)cc3)CC1)CCS2 | 38% |
| COC(=O)c1cc(Cl)c(NC(C)=O)cc1OC | -12.1% |
| CC(C(=O)O)c1ccc(/C=C2\CCCCC2=O)cc1 (stereo not drawn) | 5.4% |
| Cn1c(O)c(N=NC(N)=S)c2ccccc21 | 13.8% |
| OC[C@H]1O[C@@H](n2cnc3c(=S)nc[nH]c32)[C@H](O)[C@@H]1O | 95.3% (active) |
| CCOC(=O)CN1CCCC1=O | 1.1% |
| COC(=O)/C=C(/C)N | 17.3% |
| CCCN(CCc1cccs1)[C@H]1CCc2c(O)cccc2C1 | 48.4% |
| CCCCCCCC/C=C\CCCCCCCCN | 18.7% |
| COc1ccc(S(=O)(=O)N2c3ccc(Cl)cc3[C@@](O)(c3ccccc3Cl)[C@H]2C(=O)N2CCC[C@@H]2C(N)=O)cc1OC | 47.7% |
| C/C(=N/NC(=O)c1ccncc1)C(=O)O | -23.6% |
| O=C(O)Cc1ccc(CCNS(=O)(=O)c2ccc(Cl)cc2)cc1 | -5.1% |
| CCOC(CN1CCN(CC(C)C(=O)c2ccccc2)CC1)c1ccccc1 (stereo not drawn) | -4.9% |
| C[C@@H]1CCN(C(=O)[C@H](CCCN=C(N)N)NS(=O)(=O)c2cccc3c2NC[C@H](C)C3)[C@@H](C(=O)O)C1 | -9.7% |
| Nc1cc(C(F)(F)F)ccc1S | 2.3% |
| c1ccc(C(O[C@H]2CCCN(CCc3ccc4c(c3)OCO4)C2)c2ccccc2)cc1 | 100% (active) |

| Structure (SMILES) | viability decrease |
| --- | --- |
| CCN(CC)CCOc1ccccc1C(=O)CCc1ccccc1 | 14.5% |
| CCOCCOC(=O)/C=C/c1ccc(OC)cc1 | -11.8% |
| CC1(C)S[C@@H]2[C@H](NC(=O)Cc3ccccc3)C(=O)N2[C@H]1C(=O)O (tested in a mixture with another compound) | -4.9% |
| Cc1cnc(NS(=O)(=O)c2ccc(N)cc2)nc1 | 7.4% |
| CC(C)[C@H](N)C(=O)O | -2.3% |
| CCOC(=O)c1c(N)sc2c1CCN(Cc1ccccc1)C2 | 21.9% |
| CC1(C)CO[C@@H](CC(=O)O)CN1 | -0.8% |
| O=Cc1ccccc1C=O | 1.65% |
| COc1cc2c(cc1OC)C(C(C(=O)N(CCc1ccc(OC)c(OC)c1OC)CCc1ccc(OC)c(OC)c1OC)c1ccccc1)=NCC2 (stereo not drawn) | 74.1% (active) |
| CC(=O)N1CCN(c2ccc(O)cc2)CC1 | 73.5% (active) |
| C[C@H]1O[C@@H](O[C@H]2CC[C@@]3(C)[C@H](CC[C@@H]4[C@@H]3C[C@@H](O)[C@]3(C)[C@@H](C5=CC(=O)OC5)CC[C@]43O)C2)C[C@H](O)[C@@H]1O[C@H]1C[C@H](O)[C@H](O[C@H]2C[C@H](O)[C@H](O[C@@H]3O[C@H](CO)[C@@H](O)[C@H](O)[C@H]3O)[C@@H](C)O2)[C@@H](C)O1 | 65% (active) |
| Cc1ncc(C[n+]2csc(CCOP(=O)(O)O)c2C)c(N)n1 | -15.6% |
| CC(C)(Cc1c[nH]c2ccccc12)NCC(O)COc1ccccc1C#N (stereo not drawn) | 84.6% (active) |
| CCC(C(=O)NC(=O)NC(C)=O)c1ccccc1 (stereo not drawn) | 78.3% (active) |
| CCCCCOc1ccc(C2SC(=O)NC2=O)cc1OCC (stereo not drawn) | 46.8% |
| Cc1cc(N)c2cc(NC(=O)Nc3ccc4nc(C)cc(N)c4c3)ccc2n1 | 54.4% (active) |
| CC(C)NCCCC1(C(N)=O)c2ccccc2-c2ccccc21 | -48.2% |
| CC(=O)c1ccc(OCC(=O)N2CCCCC2)cc1 | 7.4% |
| C[C@H](CCC(=O)O)[C@H]1CC[C@H]2[C@H]3[C@@H](CC[C@]12C)[C@@]1(C)CC[C@@H](O)C[C@H]1C[C@@H]3O | -8.5% |
